From PubChem BioAssay (Tox21)
Records with an inconclusive call do not appear. Calls of active or inactive are those of the source. Unless noted, calls come from the whole dose curve.

Experiments:
[1] = Nuclear factor erythroid 2-related factor 2/antioxidant responsive element (Nrf2/ARE) small molecule agonists: qHTS cell viability counter screen in human keratinocytes (AID 1919968; active = well fitted curve in the direction sought with a large enough effect in the repeat runs; an effect the other way counts as inactive or inconclusive; note: nearly all actives have a fitted effect of over 55% in size)
Method in brief: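 CellTiter-Fluor fluorescence, read 1 h after reagent, gave viability in the same wells as the ARE-luciferase assay. KeratinoSens cells (1,500/well) had 23 h compound exposure at 37 C/5% CO2 following 5 h plating.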

[2] = Nuclear factor erythroid 2-related factor 2/antioxidant responsive element (Nrf2/ARE) small molecule agonists: luciferase reporter gene qHTS assay in human keratinocytes (AID 1919969); note: nearly all actives have a fitted effect of over 35% in size
[3] = target: Gonadotropin-releasing hormone receptor (Homo sapiens) (UniProt P30968); experiment: Human gonadotropin-releasing hormone receptor (GnRHR) small molecule agonists, calcium flux assay in GnRHR-HEK293 cells (AID 1920063); note: nearly all actives have a fitted effect of over 35% in size
Method in brief: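 Agonist mode: compounds at 15 concentrations, in triplicate, went onto calcium dye-loaded GnRHR-HEK293 cells. Intracellular calcium was then followed as 480/540 nm fluorescence at 1 s intervals over 3 min.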

[4] = target: KiSS-1 receptor (Homo sapiens) (UniProt Q969F8); experiment: Human kisspeptin (KISS1R) small molecule agonists, calcium flux assay in KISS1R-HEK293 cells (AID 1920064; active = well fitted curve in the direction sought with a large enough effect in the repeat runs; an effect the other way counts as inactive or inconclusive)
Method in brief: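 Agonist mode: intracellular calcium rise tracked at 1 s intervals over 3 min (480/540 nm) immediately after compound addition to dye-loaded KISS1R-HEK293 stable cells. Each compound tested at 15 concentrations in triplicate.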

[5] = G protein-coupled receptor (GPCR) small molecule agonists, calcium flux assay: HEK293 wild type cell line counter screen (AID 1920065)
Method in brief: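 Calcium flux counter screen: compound added in agonist mode at 15 concentrations in triplicate to dye-loaded parental HEK293 cells. Fluorescence (480/540) read kinetically for 3 min; ATP served as positive control.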

[6] = p53 small molecule agonists, cell-based qHTS assay with human liver microsomes (AID 1963577);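 note: p53 response element beta-lactamase reporter cells with liver microsomes plus NADPH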
Method in brief: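 Metabolically competent format: test substances, human liver microsomes and NADPH (both 0.5 mg/mL final) incubated with p53RE-bla cells 16 h at 37 C. Beta-lactamase reporter signal then quantified by fluorescence.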

[7] = p53 small molecule agonists, cell-based qHTS assay with rat liver microsomes (AID 1963578)
Method in brief: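 Each plate received p53RE-bla cells, then compound, then rat liver microsomes and NADPH (both 0.5 mg/mL final). Plates were held 16 h at 37 C, and beta-lactamase activity was detected with LiveBLAzer over 2 h.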

[8] = p53 small molecule agonists, cell-based qHTS assay with human liver microsomes: qHTS cell viability counter screen (AID 1963579); note: nearly all actives have a fitted effect of over 45% in size
Method in brief: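 Tox21 library compounds, delivered from DMSO stocks, were tested on p53RE-bla cells together with 0.5 mg/mL human liver microsomes and 0.5 mg/mL NADPH (final) over 16 h at 37 C; CellTiter-Glo luminescence served as the cytotoxicity measure.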

[9] = p53 small molecule agonists, cell-based qHTS assay with rat liver microsomes: qHTS cell viability counter screen (AID 1963580); note: nearly all actives have a fitted effect of over 45% in size
Method in brief: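 Rat liver microsome (0.5 mg/mL final) and NADPH (0.5 mg/mL final) co-incubation with compounds for 16 h at 37 C on HCT-116 p53RE-bla cells; cytotoxicity taken from intracellular ATP luminescence.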

[10] = p53 small molecule agonists, cell-based qHTS assay: qHTS cell viability counter screen (AID 1963581); note: nearly all actives have a fitted effect of over 45% in size
Method in brief: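 Counter screen read by CellTiter-Glo luminescence (ATP content, 30 min at room temperature), run in the same wells as the beta-lactamase reporter read. HCT-116 p53RE-bla cells saw compounds for 16 h at 37 C.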

[11] = p53 small molecule agonists, cell-based qHTS assay (AID 1963582; active = well fitted activation curve with a large enough effect in the signal ratio in the repeat runs, not every such curve was filed as active; the % refers to the signal ratio)
Method in brief: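 Read-out is beta-lactamase FRET fluorescence after 2 h at room temperature with LiveBLAzer B/G substrate. p53 response element-bla cells were treated 16 h at 37 C with compounds in DMSO, added 5 h after seeding.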

[12] = target: 5-hydroxytryptamine receptor 2A (Homo sapiens) (UniProt P28223); experiment: 5-hydroxytryptamine receptor 2A (HTR2A) small molecule antagonists, cell-based qHTS assay (AID 1963586); note: nearly all actives have a fitted effect of over 45% in size
Method in brief: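 CHO cells stably expressing human HTR2A were plated for 18 h at 37 C, then loaded with calcium dye for 1 h. Compounds were preincubated 5 min at room temperature before DOI (4 nM solution) was added. Kinetic fluorescence was read for 3 min.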

[13] = target: 5-hydroxytryptamine receptor 2A (Homo sapiens) (UniProt P28223); experiment: 5-hydroxytryptamine receptor 2A (HTR2A) small molecule agonists, cell-based qHTS assay (AID 1963587); note: nearly all actives have a fitted effect of over 30% in size
Method in brief: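 Kinetic calcium-flux fluorescence (2 min, 1 sec intervals) after compound addition in agonist mode. HTR2A-CHO cells were cultured 18 h, then dye-loaded 1 h at 37 C.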

[14] = target: Muscarinic acetylcholine receptor M1 (Homo sapiens) (UniProt P11229); experiment: Cholinergic receptor muscarinic 1 (CHRM1) small molecule antagonists, cell-based qHTS assay (AID 1963588); note: nearly all actives have a fitted effect of over 40% in size
Method in brief: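 Compounds were tested at 15 concentrations in three independent runs. Dye-loaded CHRM1-CHO cells were exposed 5 min at room temperature before stimulation by acetylcholine added at 50nM. Intracellular calcium was read kinetically on FDSS for 3 min.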

[15] = cAMP Responsive Elements (CRE) small molecule agonists, cell-based qHTS assay (AID 1963590)
Method in brief: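 Agonist mode: compound added to CRE-bla HEK 293T cells (2,000/well, 18 h after plating) for 3 h at 37 C/5% CO2. Reporter activity detected via FRET beta-lactamase substrate, 2 h room-temperature loading.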

[16] = target: Beta-2 adrenergic receptor (Homo sapiens) (UniProt P07550); experiment: Adrenergic beta2 receptor (ADRB2) small molecule antagonists, cell-based qHTS assay (AID 1963592); note: series mostly up to about 92 µM; nearly all actives have a fitted effect of over 50% in size
Method in brief: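 Assay format: CHO-ADRB2 cells, 18-20hr seeding at 37C/5% CO2, then compound plus 1nM isoproterenol agonist mix for 0.5hr RT. Homogeneous time-resolved fluorescence cAMP detection after 1hr, expressed as 665/615 nm ratio.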

[17] = target: Beta-2 adrenergic receptor (Homo sapiens) (UniProt P07550); experiment: Adrenergic beta2 receptor (ADRB2) small molecule agonists, cell-based qHTS assay (AID 1963593);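 note: CHO cells stably overexpressing human ADRB2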
Method in brief: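 CHO cells stably over-expressing ADRB2 were plated overnight at 37C, then dosed with compounds plus a stimulation mix containing 100uM IBMX and 25uM Ro-20-1724 for 0.5hr at room temperature. cAMP was measured by HTRF competition, 1hr.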

[18] = target: D(2) dopamine receptor (Homo sapiens) (UniProt P14416); experiment: Dopamine D2 receptor (DRD2) small molecule agonists, cell-based qHTS assay (AID 1963594); note: nearly all actives have a fitted effect of over 35% in size
Method in brief: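 cAMP accumulation in DRD2-HEK293 cells measured by HTRF after 1 h detection; compounds added 10 min before NKH477 (200nM […]) forskolin-analogue stimulation, 30 min at room temperature, with Ro20-1724 present at 0.1 mM final.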

[19] = target: D(2) dopamine receptor (Homo sapiens) (UniProt P14416); experiment: Dopamine D2 receptor (DRD2) small molecule antagonists, cell-based qHTS assay (AID 1963595; active = well fitted inhibition curve with a large enough effect in the signal ratio in the repeat runs, with a control signal flat; the % refers to the signal ratio)
Method in brief: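 Human DRD2 antagonist qHTS measuring cAMP by HTRF. The cells are exposed to compound for 10 min, then to NKH477 (200 nM) and quinpirole (12 nM) for 30 min at RT, with Ro20-1724 (0.1 mM) present throughout.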

[20] = cAMP Responsive Elements (CRE) small molecule antagonists, cell-based qHTS assay (AID 1963591; active = well fitted inhibition curve with a large enough effect in the signal ratio in the repeat runs, not every such curve was filed as active; the % refers to the signal ratio)
Method in brief: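 Antagonist mode: compounds are added alongside the adenylyl cyclase activator NKH477 (0.25 uM final) to CRE-bla HEK293T cells for 3 h. LiveBLAzer FRET substrate, 2 h at room temperature, reports bla expression.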

Measured: Potency

Sequence of Muscarinic acetylcholine receptor M1 (Homo sapiens) (P11229 whole entry, looked up): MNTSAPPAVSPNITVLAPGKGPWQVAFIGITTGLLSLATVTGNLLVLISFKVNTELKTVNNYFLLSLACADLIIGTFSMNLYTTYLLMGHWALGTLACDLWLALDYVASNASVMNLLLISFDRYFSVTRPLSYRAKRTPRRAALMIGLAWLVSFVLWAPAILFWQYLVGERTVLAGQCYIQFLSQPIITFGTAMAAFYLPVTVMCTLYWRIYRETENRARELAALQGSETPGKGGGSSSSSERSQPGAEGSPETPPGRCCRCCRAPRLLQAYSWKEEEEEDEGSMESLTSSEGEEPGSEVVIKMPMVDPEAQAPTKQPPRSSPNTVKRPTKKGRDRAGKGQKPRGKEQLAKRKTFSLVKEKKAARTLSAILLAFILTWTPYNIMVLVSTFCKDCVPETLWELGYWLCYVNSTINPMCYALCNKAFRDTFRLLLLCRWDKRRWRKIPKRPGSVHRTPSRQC
Sequence of 5-hydroxytryptamine receptor 2A (Homo sapiens) (P28223 whole entry, looked up): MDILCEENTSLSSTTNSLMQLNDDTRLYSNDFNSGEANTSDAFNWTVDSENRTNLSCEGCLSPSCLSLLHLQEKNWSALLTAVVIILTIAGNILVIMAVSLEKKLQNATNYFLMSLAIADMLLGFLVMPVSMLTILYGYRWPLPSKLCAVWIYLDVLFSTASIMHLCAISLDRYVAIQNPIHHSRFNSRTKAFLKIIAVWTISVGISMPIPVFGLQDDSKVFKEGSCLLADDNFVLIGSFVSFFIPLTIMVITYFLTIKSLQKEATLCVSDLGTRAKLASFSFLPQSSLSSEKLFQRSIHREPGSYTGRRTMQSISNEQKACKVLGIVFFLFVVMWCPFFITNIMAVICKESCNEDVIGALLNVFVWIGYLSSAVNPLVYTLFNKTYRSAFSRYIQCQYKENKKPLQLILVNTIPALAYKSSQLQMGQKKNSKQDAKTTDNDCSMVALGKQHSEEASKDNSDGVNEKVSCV
Sequence of Gonadotropin-releasing hormone receptor (Homo sapiens) (P30968 whole entry, looked up): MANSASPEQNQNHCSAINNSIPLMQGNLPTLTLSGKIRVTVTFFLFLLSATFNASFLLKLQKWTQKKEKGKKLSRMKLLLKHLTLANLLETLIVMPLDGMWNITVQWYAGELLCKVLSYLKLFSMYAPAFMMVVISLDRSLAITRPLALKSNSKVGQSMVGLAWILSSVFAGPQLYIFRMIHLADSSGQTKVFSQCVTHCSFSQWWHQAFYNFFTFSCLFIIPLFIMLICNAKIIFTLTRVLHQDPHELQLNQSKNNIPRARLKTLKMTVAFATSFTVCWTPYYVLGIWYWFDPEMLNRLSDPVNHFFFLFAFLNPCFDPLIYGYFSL
Sequence of KiSS-1 receptor (Homo sapiens) (Q969F8 whole entry, looked up): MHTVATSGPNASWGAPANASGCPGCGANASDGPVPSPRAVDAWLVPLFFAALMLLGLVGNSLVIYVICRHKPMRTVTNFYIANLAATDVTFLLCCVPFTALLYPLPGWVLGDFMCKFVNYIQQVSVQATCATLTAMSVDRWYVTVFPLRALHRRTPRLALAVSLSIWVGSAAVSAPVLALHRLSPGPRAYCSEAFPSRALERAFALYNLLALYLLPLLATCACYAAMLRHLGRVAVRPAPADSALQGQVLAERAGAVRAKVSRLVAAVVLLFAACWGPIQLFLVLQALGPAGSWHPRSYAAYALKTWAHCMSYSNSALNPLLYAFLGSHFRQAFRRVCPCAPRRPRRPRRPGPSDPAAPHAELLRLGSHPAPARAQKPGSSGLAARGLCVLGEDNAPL
Sequence of Beta-2 adrenergic receptor (Homo sapiens) (P07550 whole entry, looked up): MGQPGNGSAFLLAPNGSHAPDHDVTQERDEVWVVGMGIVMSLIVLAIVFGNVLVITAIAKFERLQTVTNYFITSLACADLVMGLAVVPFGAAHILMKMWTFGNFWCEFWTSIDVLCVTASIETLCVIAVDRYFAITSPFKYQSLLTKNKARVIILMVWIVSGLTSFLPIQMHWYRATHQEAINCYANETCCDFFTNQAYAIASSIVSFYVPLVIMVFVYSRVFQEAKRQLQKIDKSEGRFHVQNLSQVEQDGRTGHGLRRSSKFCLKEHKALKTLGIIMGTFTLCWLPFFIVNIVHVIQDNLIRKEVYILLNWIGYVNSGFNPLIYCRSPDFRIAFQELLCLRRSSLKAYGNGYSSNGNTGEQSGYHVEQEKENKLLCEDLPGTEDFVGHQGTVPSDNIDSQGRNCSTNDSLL
Sequence of D(2) dopamine receptor (Homo sapiens) (P14416 whole entry, looked up): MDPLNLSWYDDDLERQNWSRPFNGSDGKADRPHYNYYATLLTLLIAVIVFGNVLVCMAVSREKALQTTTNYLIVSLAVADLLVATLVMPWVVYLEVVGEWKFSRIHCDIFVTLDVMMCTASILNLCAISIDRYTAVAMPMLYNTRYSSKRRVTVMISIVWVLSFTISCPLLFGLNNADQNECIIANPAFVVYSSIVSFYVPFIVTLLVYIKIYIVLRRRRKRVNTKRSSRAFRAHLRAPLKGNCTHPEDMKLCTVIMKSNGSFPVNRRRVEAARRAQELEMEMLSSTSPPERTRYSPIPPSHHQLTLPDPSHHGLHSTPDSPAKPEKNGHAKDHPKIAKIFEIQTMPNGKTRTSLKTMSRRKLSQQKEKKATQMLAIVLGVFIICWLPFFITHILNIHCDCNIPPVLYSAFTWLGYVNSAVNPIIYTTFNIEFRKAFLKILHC

Cc1ccc(O)cc1
inactive: [1] | [2] | [3] | [4] | [5] | [6] | [7] | [8] | [9] | [10] | [11] | [12] | [13] | [14] | [15] | [16] | [17] | [18] | [19]

CCNc1cccc(C)c1
inactive: [1] | [2] | [3] | [4] | [5] | [6] | [7] | [8] | [9] | [10] | [11] | [12] | [13] | [15] | [20] | [16] | [18] | [19]

Cc1ccc([N+](=O)[O-])cc1N
inactive: [1] | [2] | [3] | [4] | [5] | [6] | [7] | [8] | [9] | [10] | [11] | [13] | [14] | [15] | [20] | [16] | [17] | [18] | [19]

Cc1ncc[nH]1
inactive: [1] | [2] | [3] | [4] | [5] | [6] | [7] | [8] | [9] | [10] | [11] | [12] | [14] | [15] | [20] | [16] | [17] | [18] | [19]

[Na+]
inactive: [1] | [2] | [3] | [4] | [5] | [6] | [7] | [8] | [9] | [10] | [11] | [12] | [13] | [15] | [16] | [17] | [18] | [19]

CCCCCCCC=O
inactive: [1] | [2] | [3] | [4] | [5] | [6] | [7] | [8] | [9] | [10] | [11] | [12] | [14] | [15] | [16] | [17] | [18] | [19]

Cc1cccc(O)c1
inactive: [1] | [2] | [3] | [4] | [5] | [6] | [7] | [8] | [9] | [10] | [11] | [12] | [14] | [15] | [20] | [16] | [18] | [19]
